Eight sequences from PMC7862700, “An all-to-all approach to the identification of sequence-specific readers for epigenetic DNA modifications on cytosine” can be followed below.

Assay in all cases: DAPPL (digital affinity profiling via proximity ligation, sequencing); 10 mM Tris-HCl pH 7.5, 50 mM NaCl, 1 mM DTT, 4% glycerol, room temperature, 30 min; GST-TFs on glutathione beads, 16-mer random dsDNA library, 0.1% formaldehyde crosslink after washing; high values mean tight binding
Conditions in all cases: protein: recombinant; tags: N-terminal GST; dsDNA, one strand shown

Test [1] concerns the target T1, FLI1 (Homo sapiens, UniProt Q01543 1-452).
T1 sequence: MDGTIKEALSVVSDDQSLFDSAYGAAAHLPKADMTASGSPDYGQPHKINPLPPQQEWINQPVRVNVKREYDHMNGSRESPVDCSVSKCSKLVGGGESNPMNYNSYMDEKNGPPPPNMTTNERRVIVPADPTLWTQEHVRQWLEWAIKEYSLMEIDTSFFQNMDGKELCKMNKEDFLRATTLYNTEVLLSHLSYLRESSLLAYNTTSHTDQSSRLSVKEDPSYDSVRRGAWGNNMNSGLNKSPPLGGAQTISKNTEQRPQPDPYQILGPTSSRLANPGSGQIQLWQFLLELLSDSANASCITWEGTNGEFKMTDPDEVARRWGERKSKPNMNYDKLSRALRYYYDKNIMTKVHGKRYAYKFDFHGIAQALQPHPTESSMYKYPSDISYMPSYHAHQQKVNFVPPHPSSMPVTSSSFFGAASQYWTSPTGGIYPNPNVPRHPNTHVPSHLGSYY
The procedure, abridged:
(§1)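 Pools of DNA-barcoded human transcription factors, expressed in yeast as GST fusions on glutathione beads and combined with a tag-only sample, were incubated with 200 nmole of a 16-mer random double-stranded DNA library. Incubation took 30 min at room temperature in Tris/NaCl/DTT/glycerol buffer and was followed by washing, 0.1% formaldehyde crosslinking, proximity ligation (BsaI/T4 ligase, 1 h, 37 °C), PCR amplification and sequencing on an Illumina NextSeq500. Binding signal is the ratio of a hexamer's read frequency for a factor to its frequency for the tag-only sample.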

Test [2] has as its target T2, ELK1 (Homo sapiens, UniProt P19419 1-428).
T2 sequence: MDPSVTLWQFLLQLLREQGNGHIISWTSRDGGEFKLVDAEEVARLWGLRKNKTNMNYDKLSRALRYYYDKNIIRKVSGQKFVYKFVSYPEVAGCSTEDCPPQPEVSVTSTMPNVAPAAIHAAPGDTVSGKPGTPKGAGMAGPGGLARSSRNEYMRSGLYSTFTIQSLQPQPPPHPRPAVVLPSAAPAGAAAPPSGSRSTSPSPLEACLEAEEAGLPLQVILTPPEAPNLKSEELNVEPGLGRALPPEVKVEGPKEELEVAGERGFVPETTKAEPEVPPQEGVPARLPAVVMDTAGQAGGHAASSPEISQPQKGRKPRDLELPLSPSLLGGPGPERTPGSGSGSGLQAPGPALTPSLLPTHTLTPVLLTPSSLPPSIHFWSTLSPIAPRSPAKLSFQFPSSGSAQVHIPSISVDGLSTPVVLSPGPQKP
In a few lines: as §1

In test [3] the target is T3, GABPA (Homo sapiens, UniProt Q06546 1-454).
T3 sequence: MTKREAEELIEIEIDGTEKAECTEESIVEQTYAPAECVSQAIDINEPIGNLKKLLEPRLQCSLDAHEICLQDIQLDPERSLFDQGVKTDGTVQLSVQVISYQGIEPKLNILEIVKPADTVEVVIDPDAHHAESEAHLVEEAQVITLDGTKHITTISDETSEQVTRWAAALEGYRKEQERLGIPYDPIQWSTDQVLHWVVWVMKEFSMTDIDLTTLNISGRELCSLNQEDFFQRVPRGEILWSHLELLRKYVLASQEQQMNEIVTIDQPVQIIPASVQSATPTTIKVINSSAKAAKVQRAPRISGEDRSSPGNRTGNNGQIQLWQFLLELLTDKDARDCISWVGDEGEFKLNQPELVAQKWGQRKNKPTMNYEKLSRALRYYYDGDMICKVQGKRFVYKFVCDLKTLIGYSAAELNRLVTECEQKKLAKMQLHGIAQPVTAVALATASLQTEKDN
The procedure, abridged: as §1

The target in test [4] is T4, ERG (Homo sapiens, UniProt P11308 1-479).
T4 sequence: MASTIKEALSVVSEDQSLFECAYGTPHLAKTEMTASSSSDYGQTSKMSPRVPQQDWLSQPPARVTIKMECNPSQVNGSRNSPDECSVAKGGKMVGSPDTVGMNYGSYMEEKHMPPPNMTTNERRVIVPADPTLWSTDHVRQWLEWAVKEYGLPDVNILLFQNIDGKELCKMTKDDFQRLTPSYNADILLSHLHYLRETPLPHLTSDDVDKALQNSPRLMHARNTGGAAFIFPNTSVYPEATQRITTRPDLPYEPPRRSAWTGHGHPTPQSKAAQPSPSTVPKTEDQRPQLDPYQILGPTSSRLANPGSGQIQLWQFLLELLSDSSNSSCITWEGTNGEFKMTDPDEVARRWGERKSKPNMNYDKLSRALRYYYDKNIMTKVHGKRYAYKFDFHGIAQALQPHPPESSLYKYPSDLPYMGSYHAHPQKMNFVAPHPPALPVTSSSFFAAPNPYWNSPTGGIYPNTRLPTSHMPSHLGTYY
The procedure, abridged: as §1

In test [5] the target is ELF1 (Homo sapiens, UniProt P32519 1-619). The procedure, abridged:
as §1

Test [6] has as its target T5, EHF (Homo sapiens, UniProt Q9NZC4 1-300).
T5 sequence: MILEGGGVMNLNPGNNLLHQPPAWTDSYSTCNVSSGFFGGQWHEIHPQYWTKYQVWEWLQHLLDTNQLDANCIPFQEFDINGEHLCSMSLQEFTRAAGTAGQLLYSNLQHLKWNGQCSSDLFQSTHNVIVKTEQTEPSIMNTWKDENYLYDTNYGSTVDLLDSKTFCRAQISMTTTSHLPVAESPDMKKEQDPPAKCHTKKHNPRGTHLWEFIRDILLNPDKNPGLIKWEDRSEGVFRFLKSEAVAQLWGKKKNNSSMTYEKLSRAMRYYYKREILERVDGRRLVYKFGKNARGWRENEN
The procedure, abridged:
as §1

The target of test [7] is SPI1 (Homo sapiens, UniProt P17947 1-270). In a few lines: as §1
Test [8] addresses SPIB (Homo sapiens, UniProt Q01892 1-262). In a few lines:
as §1

Test [9] concerns the target T6, ELK3 (Homo sapiens, UniProt P41970 1-407).
T6 sequence: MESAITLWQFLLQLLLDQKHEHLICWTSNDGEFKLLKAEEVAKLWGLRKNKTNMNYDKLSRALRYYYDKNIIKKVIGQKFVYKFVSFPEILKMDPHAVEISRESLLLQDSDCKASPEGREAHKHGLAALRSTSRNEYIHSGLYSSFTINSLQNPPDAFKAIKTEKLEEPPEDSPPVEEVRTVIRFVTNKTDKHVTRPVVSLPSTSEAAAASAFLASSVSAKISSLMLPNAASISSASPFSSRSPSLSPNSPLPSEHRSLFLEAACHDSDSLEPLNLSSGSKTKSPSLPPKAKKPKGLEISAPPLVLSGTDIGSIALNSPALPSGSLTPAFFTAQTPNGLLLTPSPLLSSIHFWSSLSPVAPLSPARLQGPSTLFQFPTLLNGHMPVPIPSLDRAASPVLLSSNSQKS
The procedure, abridged:
as §1

Sequence of SPIB (Q01892 whole entry): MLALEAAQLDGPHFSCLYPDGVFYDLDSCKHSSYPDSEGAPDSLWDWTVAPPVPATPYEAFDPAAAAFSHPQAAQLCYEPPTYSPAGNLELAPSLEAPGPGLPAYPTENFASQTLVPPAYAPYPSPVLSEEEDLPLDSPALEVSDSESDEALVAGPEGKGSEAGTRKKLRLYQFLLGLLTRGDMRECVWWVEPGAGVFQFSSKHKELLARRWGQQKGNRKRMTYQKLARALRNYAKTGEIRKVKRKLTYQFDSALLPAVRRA
Sequence of ELF1 (P32519 whole entry): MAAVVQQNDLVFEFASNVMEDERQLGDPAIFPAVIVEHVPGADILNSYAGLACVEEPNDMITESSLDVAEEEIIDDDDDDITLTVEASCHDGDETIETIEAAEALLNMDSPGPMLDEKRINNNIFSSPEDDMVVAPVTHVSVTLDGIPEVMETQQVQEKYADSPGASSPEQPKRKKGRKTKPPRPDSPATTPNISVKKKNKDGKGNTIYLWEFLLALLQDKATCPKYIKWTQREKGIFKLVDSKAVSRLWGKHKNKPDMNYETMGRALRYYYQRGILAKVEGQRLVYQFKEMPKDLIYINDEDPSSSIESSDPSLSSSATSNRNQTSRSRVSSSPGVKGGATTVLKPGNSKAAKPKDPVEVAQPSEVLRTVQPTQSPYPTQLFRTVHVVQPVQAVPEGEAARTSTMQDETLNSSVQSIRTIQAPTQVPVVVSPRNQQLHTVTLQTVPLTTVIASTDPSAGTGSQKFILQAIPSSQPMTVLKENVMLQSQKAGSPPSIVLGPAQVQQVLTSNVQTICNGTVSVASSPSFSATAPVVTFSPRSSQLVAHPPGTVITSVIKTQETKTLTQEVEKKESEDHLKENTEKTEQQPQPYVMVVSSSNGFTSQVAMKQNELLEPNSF

For TTCTAC, the binding signal in [1] was 1.39 fold enrichment (6-mer frequency, TF over GST control); in [2], 1.43 fold enrichment (6-mer frequency, TF over GST control); in test [3], 1.59 fold enrichment (6-mer frequency, TF over GST control); in [4], 1.53 fold enrichment (6-mer frequency, TF over GST control); in test [5], 1.55 fold enrichment (6-mer frequency, TF over GST control); in test [6] it was 1.49 fold enrichment (6-mer frequency, TF over GST control). For the same sequence, the binding signal in [7] is 1.46 fold enrichment (6-mer frequency, TF over GST control); in test [8] it was 1.6 fold enrichment (6-mer frequency, TF over GST control); in test [9], 1.44 fold enrichment (6-mer frequency, TF over GST control).
For ATTAAT, the binding signal in [1] is 1.23 fold enrichment (6-mer frequency, TF over GST control); in test [2] it was 1.24 fold enrichment (6-mer frequency, TF over GST control); in test [3] it was 1.29 fold enrichment (6-mer frequency, TF over GST control); in [4], 1.21 fold enrichment (6-mer frequency, TF over GST control); in test [5] it was 1.23 fold enrichment (6-mer frequency, TF over GST control); in test [6], 1.2 fold enrichment (6-mer frequency, TF over GST control). In addition, the binding signal was 1.21 fold enrichment (6-mer frequency, TF over GST control) in test [7]; 1.24 fold enrichment (6-mer frequency, TF over GST control) in test [8]; 1.26 fold enrichment (6-mer frequency, TF over GST control) in test [9].
As to TGCCTC, the binding signal was 1.39 fold enrichment (6-mer frequency, TF over GST control) in test [1]; 1.31 fold enrichment (6-mer frequency, TF over GST control) in [2]; 1.36 fold enrichment (6-mer frequency, TF over GST control) in test [3]; 1.35 fold enrichment (6-mer frequency, TF over GST control) in [4]; 1.31 fold enrichment (6-mer frequency, TF over GST control) in test [5]; 1.26 fold enrichment (6-mer frequency, TF over GST control) in test [6]. The binding signal is 1.39 fold enrichment (6-mer frequency, TF over GST control) in test [7]; 1.4 fold enrichment (6-mer frequency, TF over GST control) in test [8]; 1.27 fold enrichment (6-mer frequency, TF over GST control) in test [9].
As to TCTTGG, the binding signal in [1] was 1.44 fold enrichment (6-mer frequency, TF over GST control); in [2], 1.35 fold enrichment (6-mer frequency, TF over GST control); in test [3], 1.52 fold enrichment (6-mer frequency, TF over GST control); in test [4], 1.38 fold enrichment (6-mer frequency, TF over GST control); in [5] it was 1.28 fold enrichment (6-mer frequency, TF over GST control); in [6], 1.48 fold enrichment (6-mer frequency, TF over GST control). Also, the binding signal was 1.35 fold enrichment (6-mer frequency, TF over GST control) in test [7]; 1.4 fold enrichment (6-mer frequency, TF over GST control) in test [8]; 1.4 fold enrichment (6-mer frequency, TF over GST control) in [9].
On to CCTAAT, for which the binding signal is 1.32 fold enrichment (6-mer frequency, TF over GST control) in [1]; 1.12 fold enrichment (6-mer frequency, TF over GST control) in test [2]; 1.29 fold enrichment (6-mer frequency, TF over GST control) in [3]; 1.34 fold enrichment (6-mer frequency, TF over GST control) in test [4]; 1.39 fold enrichment (6-mer frequency, TF over GST control) in test [5]; 1.28 fold enrichment (6-mer frequency, TF over GST control) in test [6]. The binding signal in test [7] was 1.34 fold enrichment (6-mer frequency, TF over GST control); in test [8], 1.44 fold enrichment (6-mer frequency, TF over GST control); in test [9], 1.29 fold enrichment (6-mer frequency, TF over GST control).
In the case of CTATGG, the binding signal in test [1] was 1.25 fold enrichment (6-mer frequency, TF over GST control); in [2] it was 1.14 fold enrichment (6-mer frequency, TF over GST control); in [3], 1.21 fold enrichment (6-mer frequency, TF over GST control); in test [4] it was 1.15 fold enrichment (6-mer frequency, TF over GST control); in [5], 1.19 fold enrichment (6-mer frequency, TF over GST control); in [6], 1.3 fold enrichment (6-mer frequency, TF over GST control). The binding signal is 1.17 fold enrichment (6-mer frequency, TF over GST control) in test [7]; 1.19 fold enrichment (6-mer frequency, TF over GST control) in test [8]; 1.2 fold enrichment (6-mer frequency, TF over GST control) in test [9].
Turning to AATCTT, the binding signal is 1.36 fold enrichment (6-mer frequency, TF over GST control) in test [1]; 1.24 fold enrichment (6-mer frequency, TF over GST control) in test [2]; 1.28 fold enrichment (6-mer frequency, TF over GST control) in test [3]; 1.32 fold enrichment (6-mer frequency, TF over GST control) in test [4]; 1.29 fold enrichment (6-mer frequency, TF over GST control) in test [5]; 1.29 fold enrichment (6-mer frequency, TF over GST control) in [6]. For the same sequence, the binding signal was 1.26 fold enrichment (6-mer frequency, TF over GST control) in test [7]; 1.29 fold enrichment (6-mer frequency, TF over GST control) in test [8]; 1.44 fold enrichment (6-mer frequency, TF over GST control) in test [9].
With CGATCT, the binding signal is 1.37 fold enrichment (6-mer frequency, TF over GST control) in test [1]; 1.25 fold enrichment (6-mer frequency, TF over GST control) in test [2]; 1.29 fold enrichment (6-mer frequency, TF over GST control) in test [3]; 1.28 fold enrichment (6-mer frequency, TF over GST control) in test [4]; 1.3 fold enrichment (6-mer frequency, TF over GST control) in test [5]; 1.32 fold enrichment (6-mer frequency, TF over GST control) in test [6]. Also, the binding signal is 1.22 fold enrichment (6-mer frequency, TF over GST control) in test [7]; 1.3 fold enrichment (6-mer frequency, TF over GST control) in test [8]; 1.3 fold enrichment (6-mer frequency, TF over GST control) in [9].
